Many of the other results were omitted from the sample, so hits are more common in it than they were.
Tg IFNy HTS: T. gondii growth inhibition with IFN-gamma, primary screen, cell-based | Toxoplasma gondii growth in IFN-gamma-treated host cells; hits give low values | activity change, negative = inhibition, % (test concentration not listed) | 3.8% of 69,000 active | AID 1259416, 2018; in the data active = activity change below about -70%, passing the limit was not always enough;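 note: host cells are HeLa cells infected with Toxoplasma gondii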
Starred values were filed as active, the others as inactive; i = inactive.

SMILES	Tg IFNy HTS
COc1coc(CN2CCCC(CCc3ccccc3C)C2)cc1=O (stereo not given)	-13.9
OC1(C(F)(F)F)CC(c2cc3ccccc3o2)=NN1 (stereo not given)	-28.0
COc1cccc(CNC(=O)Nc2ccc(-c3nc(-c4ccccc4)co3)cc2)c1	72.3
N#C[C@H]1[C@H](c2ccccc2)[C@@H](CO)N1C(=O)c1ccccc1F	-13.4
O=S(=O)(CCc1ccncc1)N1CCC(O)(Cn2ccc3nc(Cl)ccc32)CC1	-0.9
CCOC(=O)c1ccc(Nc2nnc(-n3nc(C)cc3C)c3ccccc23)cc1	-84.5*
CCOc1ccc(-c2nc(CN3CCN(C(=O)Nc4ccccc4OCC)CC3)c(C)o2)cc1	-29.4
CS(=O)(=O)N1CCC2(CC1)CC(NCc1cccs1)c1ccccc12 (stereo not given)	-94.0*
Cc1ccc(CN2CCCn3cnc(COCC4CC4)c3C2)s1	-48.5
O=C(Cn1ncc2c(N3CCCC3)ncnc21)NCc1ccc(F)cc1	-61.3
CCOC(=O)c1cn[nH]c1NC(=S)Nc1cccc(C(F)(F)F)c1	-33.8
CC1CCCCN1C(=O)c1ccn(-c2ccc3ccccn23)n1 (stereo not given)	-20.0
COc1cc(NS(C)(=O)=O)ccc1Cc1c2ccccc2nc2ccccc12	-83.3*
Cc1cccc(CCNc2cc(C)nc3ncnn23)c1	3.0
COCC1CN(C(=O)c2c(C)noc2C)Cc2nnn(CC3CC3)c21 (stereo not given)	-30.5
CCC(=O)Nc1ccc(OCC(=O)N[C@H]2CCCCNC2=O)cc1	8.8
COc1cccc(CC2CN(C(=O)CCc3n[nH]c(C)c3C)CCO2)c1 (stereo not given)	-8.4
COc1ccc(NC(=O)CN2CCC(c3cccc(Cc4ccccc4)n3)CC2)cc1	17.2
CCCCC(=O)Nc1ccc(C(=O)NC(C)c2ncn[nH]2)cc1 (stereo not given)	52.9
Cc1ccc(C(=O)Nc2nccnc2C(=O)N2CCC(N3CCCCC3)CC2)cc1	-4.5
CCOC(=O)c1c(-c2ccccc2)noc1C(C)=O	20.2
CSc1sc(NC(=O)Nc2ccc(Cl)cc2)cc1S(=O)(=O)C(C)C	-84.0*
COc1cc(C)ccc1-c1c(-c2ccccc2)ncn1C(C)Cc1cnccn1 (stereo not given)	-4.2
Cc1ccc(Cl)cc1NC(=O)c1nnn(Cc2nc(-c3ccccc3)oc2C)c1C	-45.4
O=C(c1ccc[nH]1)N1C[C@H]2CN(Cc3cccnc3)C(=O)[C@@H]2C1	37.9
SMILES	Tg IFNy HTS
CC(C)(C)c1cnc(CSc2cnc(NC(=O)C3CCNCC3)s2)o1	-72.3*
Nc1nc(NCCc2ccc(O)cc2)nc2nc(-c3ccco3)nn12	-80.2*
Cc1ccc(Sc2c(Sc3ccc(C)cc3)c(=O)c2=O)cc1	-88.0*
COc1ccc(CNC(=O)c2nc(-c3ccc(C)cc3)n3c2CCCCC3)cc1	-69.8
CC1CCc2cc(F)ccc2N1C(=O)c1cc2cccnc2n(Cc2ccccc2F)c1=O (stereo not given)	-28.1
CCOC(=O)N1CCC2(CC1)OC(=O)C(C)=C2C(=O)NC1CCN(Cc2ccccc2)CC1	32.8
Cn1cc(-c2cnc3ccc4ccc(CS(=O)(=O)NCc5ccccn5)cc4c(=O)c3c2)cn1	-10.8
CC[C@H](CC#N)OC(=O)N[C@@H](C)c1cccc(NC(=O)Nc2ccc(-c3cnco3)c(OC)c2)c1	-81.9*
Oc1cc2c(cc1O)[C@@H]1c3ccc(O)c(O)c3OC[C@]1(O)C2	-8.0
CCN1C(=O)C(c2ccc(F)cc2)C2(CCN(C(=O)C(C)C)CC2)C1=O (stereo not given)	-6.7
O=C(c1cc2ccccc2[nH]1)N1CCC(c2[nH]ncc2Cc2ccccc2)CC1	-11.8
O=C(COc1ccc(Cl)cc1)N1CCC2(CC1)Nc1cc(F)ccc1-n1cccc12	100.2
CC1COC2(CCN(c3ccc(C#N)cc3)CC2)C1 (stereo not given)	-90.1*
COc1ccc(C2N(c3ccc(C)cc3)CCN2c2ccc(C)cc2)cc1OC	54.1
Cc1cc2nc(C)c(CCC(=O)Nc3ncc(-c4ccccc4)n3C)c(C)n2n1	14.2
COc1cccc(S(=O)(=O)Nc2ccc3c(c2)C(=O)N(C)C[C@H](OC)[C@@H](C)CN(Cc2ccccc2F)[C@H](C)CO3)c1	-5.7
Cc1cn(CCNc2nc(-c3ccccc3)nc3c2CCNC3)nn1	-12.1
Cc1cccc(C)c1NS(=O)(=O)c1cc2c3c(c1)CCC(=O)N3CCC2	-3.5
COCCN1C(=O)CCc2cc(NC(=O)c3cc(C)ccc3C)ccc21	-7.8
O=C(O)c1ccc(-c2ccc(O)c(F)c2)cc1	42.3

Screening data from PubChem BioAssay.
